Substitutions are numbered along the chain they refer to. Over roughly 24,000 sequences, “enrichment r” has its median near 0.99; the highest 2% begin near 3.7. The full list was thinned out, with the highest values kept by preference.
T1: UNK ZnF1-3 (human, UniProt Q9C0B0 31-174)
T1 sequence: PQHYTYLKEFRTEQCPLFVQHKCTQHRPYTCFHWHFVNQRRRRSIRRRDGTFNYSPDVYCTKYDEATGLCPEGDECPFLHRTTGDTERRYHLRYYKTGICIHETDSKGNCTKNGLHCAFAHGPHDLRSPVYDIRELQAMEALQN

B1: chr4:109959997:109959998:-_ENSMUSG00000028546_ENSMUST00000106598|mus_hu|FALSE|FALSE (ssRNA)
RNA: GGGAGUUCUACAGUCCGACGAUCUGUUAUAUAUAAUUAAAGAUCCACAAAACACAGUGUGGAUGAUUGUAAAGCAAAUCAAUUAUUUUUGGGGGGGUGGGCGGGGGAGAGAAAGAAAAAAAAGAAAAGGAGCAGUGAGCUGAACAACAGAGGAUUGAGCAUCA
B2: chr8:73998637:73998638:+_ENSMUSG00000074247_ENSMUST00000124745|mus_hu|FALSE|FALSE (ssRNA)
RNA: GGGAGUUCUACAGUCCGACGAUCCUUGAUACAGGUUACAGCAUAAAUAAAAACUCAAGGAAAAUAAAUACAUCGGCUCCUAUGAGGUUGGAAGUGGUGUGGACGCAGGGUGUGGAUGGGCCGGCAGGGAGGCGGGCGGGCGGGCAACAGAGGAUUGAGCAUCA
B3: chr1:46159212:46159213:+_ENSG00000159596_ENST00000372025|hu_mus|hu_hu_hu_mus_True|68_98 (ssRNA)
RNA: GGGAGUUCUACAGUCCGACGAUCUCUGAUCCCUCCCAAGAAAGAUAGGAAACCGGCUCCAUAAGCCAUCUGAGUAAAAGCUAGGACGGGGAUAUAAGACUUUGUUAUUACCAUGAGAAGUGGGGGAGCAGUAAAGGGGAUUAACAACAGAGGAUUGAGCAUCA
B4: chr12:86641468:86641469:-_ENSMUSG00000034290_ENSMUST00000040992|mus_hu|FALSE|FALSE (ssRNA)
RNA: GGGAGUUCUACAGUCCGACGAUCCAAGACCUCCCACAAUGUUGAUAAGAUUAUCAAACAUUUUGGUCUGGGGAAGAUGAAACAAAAUUAAUUUAGCUGUUUAUAGGAAGGUGGGAUGUGAGACUCAUCAAAGGUAGGAUGUGUCAACAGAGGAUUGAGCAUCA
B5: chr2:238002776:238002777:+_ENSG00000198612_ENST00000392008|hu_hu|FALSE|FALSE (ssRNA)
RNA: GGGAGUUCUACAGUCCGACGAUCGAUUGAAGUAUACGCUUGAGAGACCAGGGCAAAGGCGCGUCUCCUUGUUGCAUCUCUAAGUGCUUCCAUAAUUGGCUGGACCGUCUCAGACCACUGGUGAGCGUUGAUGGUUGUAUAGAUCAACAGAGGAUUGAGCAUCA
B6: chr8:27092522:27092523:-_ENSMUSG00000037251_ENSMUST00000061850|mus_mus|FALSE|FALSE (ssRNA)
RNA: GGGAGUUCUACAGUCCGACGAUCAGCGGGGUGGGUUGUUGUUUGCUGUUGGUCGGUGUUUGUGAAGUGGUCGUGGGCGAAGAAGAAACAAGAAGAAAUGAGAUAUCUUGGCAGCAAAGAUCAUUGCUCCAAGGAACUCGACACCAACAGAGGAUUGAGCAUCA
B7: chr4:109959997:109959998:-_ENSMUSG00000028546_ENSMUST00000106598|mus_mus|motif|central (ssRNA)
RNA: GGGAGUUCUACAGUCCGACGAUCUAUAUAUAUAUAUUAAAGAUCCACAGACCACAGUGUGGAUGAUUGUAAAGUAAAUCGGUUAUUGGGAGGGGGUGGGGUGGGAAAGAAAGGGGGAAAAAAAAGAGAGGAAGAAAAGGCGCACAACAGAGGAUUGAGCAUCA
B8: chr1:205685097:205685098:-_ENSG00000069275_ENST00000367142|hu_hu|motif|central (ssRNA)
RNA: GGGAGUUCUACAGUCCGACGAUCUAUCAAGCCUGACUAUUGAGCACCUGUAUCCAGUUGAGUCACCACCACUGUCCUCCGGUUUGCAUGCAUGAUUUGAGGGGAAGACUAGAGUGUUUUAAAUCAUCAAUAAAAAGUGGAGAACAACAGAGGAUUGAGCAUCA
B9: chr16:49913422:49913423:+_ENSMUSG00000055447_ENSMUST00000084838|mus_mus|motif|central (ssRNA)
RNA: GGGAGUUCUACAGUCCGACGAUCGCUCUCUACGAUUGUAUAAGUGGAGGGCAGACAAUAAAUAAAAAUUGAAUAGAGGCGGUGACAGCAGAAAUCGGGAUUUGGGAGAGAAAAGCGCAUUGUGGGACAAAACAGAUGCGUGGUCAACAGAGGAUUGAGCAUCA
B10: chr1:46159212:46159213:+_ENSG00000159596_ENST00000372025|hu_mus|hu_hu_hu_mus_True|8_68 (ssRNA)
RNA: B3 RNA with A44C, G130A, U131C, A132G
B11: chr16:49913422:49913423:+_ENSMUSG00000055447_ENSMUST00000084838|mus_mus|FALSE|FALSE (ssRNA)
RNA: B9 RNA with G80U, G81A
B12: chr4:109959997:109959998:-_ENSMUSG00000028546_ENSMUST00000106598|mus_mus|FALSE|FALSE (ssRNA)
RNA: B7 RNA with G80U, G81A
B13: chr6:36760027:36760028:-_ENSMUSG00000029838_ENSMUST00000101534|mus_hu|FALSE|FALSE (ssRNA)
RNA: GGGAGUUCUACAGUCCGACGAUCGUACCCGGCUCGCUGCAGCUCCUGCUUGGGCCGCUGCUGCUCUCCCCGCCUUCUGGACGGAUGACUCACUGGUCUCUUUCUUCCCCUCUCUCCACUUUGGAUUUUCCUCUGCUCUGGGGCCAACAGAGGAUUGAGCAUCA
B14: chr5:37680062:37680063:+_ENSMUSG00000029121_ENSMUST00000031004|mus_hu|mus_mus_mus_hu_False|8_38 (ssRNA)
RNA: GGGAGUUCUACAGUCCGACGAUCUUUGGGUGUAGCUGGUACCUCGUACACAGGACCGUCAUACAUGCCCCUGGAAACCCCUUGCAAUCCAAAAACCUUGCUUCUGAUUUUGACGCGCUGGUACAGGUGCUCUGGGAACGCCUUCAACAGAGGAUUGAGCAUCA

The binders below were run against T1, UNK ZnF1-3 (assay: nsRBNS (natural sequence RNA bind-n-seq); RBNS binding buffer (assumed for nsRBNS): 25 mM Tris pH 7.5, 150 mM KCl, 3 mM MgCl2, 0.01% Triton X-100, 500 ug/ml BSA, 20 U/ml SUPERase-In, 4 C; UNK is unkempt and MSI1 is Musashi-1; names of the RNAs are library labels; protein concentration not given here; high values mean tight binding).
For B1, the binding signal was 3.98 enrichment R.
In the case of B2, the binding signal is reported as 3.01 enrichment R.
With B3 the binding signal was 1.71 enrichment R.
B4 showed a binding signal of 1.55 enrichment R.
For B5, the binding signal was 0.907 enrichment R.
With B6 the binding signal was 1.76 enrichment R.
B7 was tested, and the binding signal was 5.4 enrichment R.
B8 was tested, and the binding signal was 2.19 enrichment R.
B9 showed a binding signal of 3.75 enrichment R.
With B10 the binding signal was 1.56 enrichment R.
In the case of B11, the binding signal is reported as 3.41 enrichment R.
Binder B12 has a binding signal of 5.2 enrichment R.
With B13 the binding signal was 0.683 enrichment R.
B14 gave a binding signal of 0.747 enrichment R.

From article PMC12136788
